Several values for one entry are separate records, joined by “and”; a condition that tells them apart may be missing. Equal entries are not always repeated. Inconclusive results are not listed. Where a structure was tested more than once in an assay, its records may differ in their call. Activity calls are given as the source filed them. Calls follow the shape of the full dose curve.
Experiment: qHTS assay for small molecule agonists of the p53 signaling pathway - cell viability (AID 651633); also: nearly all actives have a fitted effect of over 30% in size;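 as to activity change, negative = cytotoxicity: p53RE-bla HCT reporter cells with a stable beta-lactamase p53 reporter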
Details: p53RE-bla HCT-116 viability, ATP luminescence, 16 h; series mostly up to 83.3 µM; activity change, negative = cytotoxicity: at the top concentration
Text: National Center for Advancing Translational Sciences [NCATS]
NIH Chemical Genomics Center [NCGC]
U.S. Environmental Protection Agency [EPA]
National Institutes of Environmental Health Sciences [NIEHS]
National Toxicology Program [NTP]
U.S. Food and Drug Administration [FDA]
p53, a tumor suppressor protein, is activated following cellular insult, including DNA damage and other cellular stresses. The activation of p53 regulates cell fate by inducing DNA repair, cell cycle arrest, apoptosis, or cellular senescence. The activation of p53, therefore, is a good indicator of DNA damage and other cellular stresses. […] The activation of the reporter gene under culture conditions can be detected by fluorescence intensity. This cell line was used to screen the Tox21 compound library in a 1536-well plate format and to identify agonists that activate the p53 signaling pathway.
Tox21 Assay Protocol Summary:
The p53RE-bla cells were dispensed at 4,000 cells/5 ul/well in 1536-well black wall/clear bottom plates using a Multidrop dispenser. After the assay plates were incubated at a 37 C/5% CO2 incubator for 5 hours, 23 nL of compounds dissolved in DMSO, positive controls or DMSO only was transferred to the assay plate by a pin tool. The plates were incubated at 37 C for 16 hours. After 1 uL of LiveBLAzerTM B/G FRET substrate was added using a Flying Reagent Dispenser, the plates were incubated at room temperature for 2 hours, and fluorescence intensity was measured by an Envision plate reader.
For cell viability readout that measures cytotoxicity, 4 ul/well of CellTiter-Glo reagent was added into the assay plates using a Flying Reagent Dispenser. After 30 min incubation at room temperature, the luminescence intensity in the plates was measured using a ViewLux plate reader.
For CN(C)c1ccc(SC#N)cc1, the “activity change, negative = cytotoxicity” value was 14.7% (inactive).
With CC(C)c1ccc2c(c1)CC[C@H]1[C@](C)(CN)CCC[C@]21C the Potency was 27.3 µM (active).
With COc1ccc(C(=O)/C(Br)=C\C(=O)O)cc1 the “activity change, negative = cytotoxicity” value was -27.8% (inactive).
In the case of Clc1ccccc1C(c1ccccc1)(c1ccccc1)n1ccnc1, the Potency is reported as 19.3 µM (active).
With O=c1cccccc1O the “activity change, negative = cytotoxicity” value was 12.9% [at 95.3 µM] (inactive).
With [Cl][Bi]([Cl])([c]1ccccc1)([c]1ccccc1)[c]1ccccc1 the Potency was 21.6 µM (active).
With C[n+]1ccn(Cc2ccccc2)c1 the “activity change, negative = cytotoxicity” value was -16.8% (inactive).
In the case of CNC(=O)c1ccccc1, the “activity change, negative = cytotoxicity” value is reported as 15.1% (inactive).
In the case of CCCC(c1cc(C(C)(C)C)c(O)cc1C)c1cc(C(C)(C)C)c(O)cc1C, the Potency is reported as 17.4 µM (active).
In the case of Nc1ccc(N)c2ccccc12, the Potency is reported as 15.3 µM (active).
In the case of On1ccccc1=S, the “activity change, negative = cytotoxicity” value is reported as 3.31% (inactive).
For CCCCN1C(=O)[C@@H]([C@H](O)C2CCCCC2)NC(=O)C12CCN(Cc1ccc(Oc3ccc(C(=O)O)cc3)cc1)CC2, the “activity change, negative = cytotoxicity” value was 16% (inactive).
In the case of CCCC/C=C/CCCCO, the “activity change, negative = cytotoxicity” value is reported as 9.69% (inactive).
With O=C(c1ccc(F)cc1)C1CCN(CCn2c(=O)[nH]c3ccccc3c2=O)CC1 the “activity change, negative = cytotoxicity” value was -13.1% (inactive).
With [O-][n+]1ccccc1SSc1cccc[n+]1[O-] the “activity change, negative = cytotoxicity” value was -17.7% (inactive).
For O=C1CCCCCN1SSN1CCCCCC1=O, the “activity change, negative = cytotoxicity” value was -18.3% (inactive).
For Oc1c(Cl)cc(Cl)c2cccnc12, the Potency was 2.98 µM (active).
For CCCC(C)c1ccccc1O (stereo not given), the “activity change, negative = cytotoxicity” value was -19.2% (inactive).
For COc1ccc(CN2CCN(C(c3ccc(F)cc3)c3ccc(F)cc3)CC2)c(OC)c1OC, the Potency was 26.6 µM (active).
For CC(C)(C)C(=O)OCOC(=O)C1N2C(=O)CC2S(=O)(=O)C1(C)C (stereo not given), the “activity change, negative = cytotoxicity” value was 13.6% (inactive).
In the case of Cc1ccc(O)c(C(C)(C)C)c1, the Potency is reported as 54.4 µM (active) and inactive.
In the case of CCCCCCCCNC(C)C(O)c1ccc(SC(C)C)cc1 (stereo not given), the Potency is reported as 10.6 µM (active).
In the case of CCCN(CCC)c1c([N+](=O)[O-])cc(C(F)(F)F)c(N)c1[N+](=O)[O-], the Potency is reported as 30.5 µM (active).
For NC(=O)N1C(=O)C(C(=O)c2cc(Cl)cs2)c2cc(F)c(Cl)cc21 (stereo not given), the Potency was 1.37 µM (active).
For C[C@@H](NCCCc1cccc(C(F)(F)F)c1)c1cccc2ccccc12, the Potency was 18.8 µM (active).
With COc1cc(-c2nc(NC(=O)c3cc4cc(C)cc(C)c4n3CC(=O)O)sc2CCC2CCCCC2)c(OC)cc1Cl the Potency was 3.97 µM (active).
With CCN(C(=O)c1cc(C)cc(OC[C@H](C)Nc2ccncc2)c1)C(C)C the “activity change, negative = cytotoxicity” value was -22% (inactive).
With CC(C)CCCCCCCCCCCCCCC(=O)O the Potency was 61.1 µM (active).
With CN1CCC(Nc2ncc3ncnc(Nc4ccc(F)c(Cl)c4)c3n2)CC1 the “activity change, negative = cytotoxicity” value was -10% (inactive).
With C1CCCC1 the “activity change, negative = cytotoxicity” value was -17.1% (inactive).
With OC1(c2ccc(Cl)c(C(F)(F)F)c2)CCN(CCCC(c2ccc(F)cc2)c2ccc(F)cc2)CC1 the Potency was 9.44 µM (active).
In the case of COc1cc(/C=C/C(=O)O[C@H]2CC[C@]34C[C@]35CC[C@]3(C)[C@@H]([C@H](C)CCC=C(C)C)CC[C@@]3(C)[C@@H]5CC[C@H]4C2(C)C)ccc1O, the Potency is reported as “inactive”.
For O=S1(=O)CC(Cl)(Cl)C(Cl)(Cl)C1, the Potency was 3.06 µM (active).
In the case of CCCC1O[C@@H]2C[C@H]3[C@@H]4CCC5=CC(=O)C=C[C@]5(C)[C@H]4[C@@H](O)C[C@]3(C)[C@]2(C(=O)CO)O1 (stereo not given in full), the Potency is reported as “inactive”.
With COc1cccc2c1C(=O)c1c(O)c3c(c(O)c1C2=O)C[C@@](O)(C(=O)CO)C[C@@H]3O[C@H]1C[C@H](N)[C@H](O[C@@H]2CCCCO2)[C@H](C)O1 the Potency was 8.41 µM (active).
For Oc1ccc(Cl)cc1Sc1cc(Cl)ccc1O, the Potency was 26.6 µM (active) and 54.4 µM (active).
For CCN(C(=O)N(CC)c1ccccc1)c1ccccc1, the “activity change, negative = cytotoxicity” value was -12.2% (inactive).
With CCCCc1oc2ccc(NS(C)(=O)=O)cc2c1C(=O)c1ccc(OCCCN(CCCC)CCCC)cc1 the Potency was 29.8 µM (active).
With CC(C)OC(=O)c1cc2c(OCC(O)CNC(C)(C)C)cccc2[nH]1 (stereo not given) the “activity change, negative = cytotoxicity” value was -2.15% (inactive).
For CC(C)(C)c1ccc(C(=O)CCCN2CCC(OC(c3ccccc3)c3ccccc3)CC2)cc1, the Potency was 21.1 µM (active).
% is scaled to controls: 0 for no effect and ±100 for the full control effect; potency is read from the fitted curve at half-maximal effect.
